Data taken from PubChem BioAssay AID1628 (Sanford-Burnham Center for Chemical Genomics, 2009).
About 930 (0.49%) of roughly 190,000 compounds were called active. The list shows a part of the results. Results with a measured potency or affinity are listed apart. Unmarked numbers belong to inactive results.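 How the source made its calls: active means z-score of insulin promoter reporter brightness in nuclei below -3 at 5 µM, with at least 500 cells counted; inconclusive means wells with under 500 cells, flagged as toxic or sparse; inactive means the rest.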

Test: decrease of insulin promoter-GFP reporter – imaging, high-content screening, mouse beta cells (AID 1628)
Conditions: MIN6 insulin promoter GFP reporter, at 5 µM, hits give low values
For `CCN(CC)CCN1C(=O)c2oc3ccccc3c(=O)c2C1c1ccccc1` (stereo not given), the z-score was 3.66.
With `N#CCCn1cc(C(CC(=O)c2ccc(Br)cc2)C(=O)O)c2ccccc21` (stereo not given) the z-score was -4.89 (active).
For `O=C(/C=C/c1ccco1)Oc1cc(Br)cc(/C=N/NC(=O)c2ccccc2O)c1`, the z-score was -4.99 (active).
With `CCc1ccc(CN(C)C(=O)CCc2nnc(-c3ccc(-c4ccccc4)cc3)o2)nc1` the z-score was -3.31 (active).
For `COCCNC(=S)N/N=C/c1ccc(-c2ccc([N+](=O)[O-])cc2)o1`, the z-score was 5.22.
In the case of `NC(=S)N/N=C/c1cccc(O)c1O`, the z-score is reported as -5.73 (active).
With `O=C(O)c1ccccc1NN=C1CCCCC1` the z-score was -4.39 (active).
`CCOC(=O)CC1C(=O)NCCN1S(=O)(=O)c1ccc(Cl)cc1Cl` (stereo not given) showed a z-score of 3.29.
For `Cc1cc2nc(C3CCN(Cc4nnnn4Cc4cccs4)CC3)[nH]c2cc1C`, the z-score was -3.92 (active).
In the case of `FC(F)(F)c1cccc(N2CCN(Cc3cccnc3)CC2)c1`, the z-score is reported as -4.71 (active).
`CCOC(=O)C1=C(C)OC(N)=C(C#N)C1c1cc(SCC)oc1C` (stereo not given) gave a z-score of 0.96.
In the case of `CCOc1ccc(NC(=O)N2CCCC2C(=O)NCC2CCCO2)cc1` (stereo not given), the z-score is reported as -3.14 (active).
In the case of `COC(=O)c1ccc(C(=O)Nc2cc(Cl)ccc2Cl)cc1NC(=O)c1ccc(N(C)C)cc1`, the z-score is reported as -4.37 (active).
For `COc1ccccc1NS(=O)(=O)c1cc([N+](=O)[O-])ccc1N/N=C/c1sc(N2CCOCC2)nc1-c1ccccc1`, the z-score was 4.89.
In the case of `O=C(CSCC(=O)N1CCCc2ccccc21)Nc1nc(-c2ccccc2)cs1`, the z-score is reported as -4.03 (active).
In the case of `COc1ccc(OC)c(C(c2nnnn2C2CCCC2)N2CCN(c3ccccc3F)CC2)c1` (stereo not given), the z-score is reported as -4.67 (active).
In the case of `COCc1c(C(=O)OCC(=O)c2c(N)n(CC(C)C)c(=O)n(C)c2=O)oc2ccccc12`, the z-score is reported as -4.37 (active).
`CC1(C)C=Cc2c(c3c(c4c(=O)c(-c5ccc(O)cc5)coc24)OC(C)(C)CC3)O1` gave a z-score of -0.78.
With `CC(C)(C)c1ccc(C(=O)c2c[nH]c(C(=O)NCC3CCCO3)c2)cc1` (stereo not given) the z-score was -4.57 (active).
Work on `CC(C)(CO)C(O)C(=O)NCCC#N` (stereo not given) yielded a z-score of -1.31.
Work on `CC(C)C(c1nnnn1C1CCCC1)N1CCOCC1` (stereo not given) yielded a z-score of 3.02.
With `Cc1ccc(-n2ncc(Br)c(Br)c2=O)cc1` the z-score was -4.97 (active).
For `CCNc1nc(N2CCCC2)nc(N2CCCC2)n1`, the z-score was -3.04 (active).
`O=S(=O)([O-])CCC[n+]1c(/C=C\Nc2ccccc2)oc2ccc(-c3ccccc3)cc21` showed a z-score of 3.19.
For `O=C(C1CCC1)N1CCc2cc(S(=O)(=O)NCc3cccnc3)ccc21`, the z-score was -3.56 (active).
In the case of `Cc1nc2ccccc2nc1N/N=C/c1ccc(O)cc1O`, the z-score is reported as -3.3 (active).
Work on `CCN1CC=C2C(C#N)=C(N)C(C#N)(C#N)C(CCc3ccccc3)C2C1` (stereo not given) yielded a z-score of 13.8.
Work on `CC(Sc1ccccc1)C(=O)NN=C1CCCCCC1` (stereo not given) yielded a z-score of 8.07.
With `CCOC(=O)COc1ccc(C(=O)NC2CCCCC2)cc1` the z-score was 4.25.
In the case of `CCOc1ccc(-c2nnn(CC(=O)c3ccc4c(c3)OCCO4)n2)cc1`, the z-score is reported as -0.23.
Work on `COc1cc(N2CCCC2)c(OC)cc1/C=c1/sc2nc3ccccc3n2c1=O` yielded a z-score of 16.8.
`COc1ccc(Cl)cc1NC(=O)c1c(-c2ccccc2)noc1C` gave a z-score of 18.
Compound `O=C(Cn1ncn2c(cc3ccccc32)c1=O)NCc1ccco1` has a z-score of 3.78.
`Cc1cccc2sc(NC(=O)C3CCCN(S(=O)(=O)c4cccc5nonc45)C3)nc12` (stereo not given) showed a z-score of 6.61.
For `CCC(Sc1nnc(C)s1)C(=O)Nc1nccs1` (stereo not given), the z-score was 1.54.
In the case of `CC(C)CCn1c(CN(C)Cc2ccccc2)nc2c1c(=O)n(C)c(=O)n2C`, the z-score is reported as -5.09 (active).
Compound `O=c1[nH]c2ccccc2nc1/C=C/c1ccc(F)cc1` has a z-score of 5.99.
In the case of `COc1ccc(OC)c(C2=NOC(C(=O)NCC3CCCO3)C2)c1` (stereo not given), the z-score is reported as 3.67.
Compound `COc1cc(/C=C(\C#N)c2nc3ccccc3o2)ccc1O` has a z-score of 4.56.
Compound `c1ccc(-n2ncc3c(N4CCN(c5ccccn5)CC4)nc(N4CCCCCC4)nc32)cc1` has a z-score of 4.11.
In the case of `c1ccc2c(c1)[nH]c1c(N3CCC4(CC3)OCCO4)ncnc12`, the z-score is reported as -4.74 (active).
In the case of `Cn1ncc2c1ncn1nc(CCc3ccccc3)nc21`, the z-score is reported as 3.58.
In the case of `Cn1c(CNc2nc3ccccc3n2C)nc2ccccc21`, the z-score is reported as 1.15.
For `Cc1ccc([N+](=O)[O-])cc1NC(=O)c1cccs1`, the z-score was 3.18.
With `CCNC(=S)NS(=O)(=O)c1ccc(Cl)cc1` the z-score was -3.8 (active).
In the case of `c1ccc(N2CCN(c3nc(NCc4ccco4)c4ccccc4n3)CC2)cc1`, the z-score is reported as -3.05 (active).
For `Fc1ccc(-c2nnc3ccc(N4CCc5ccccc5C4)nn23)cc1`, the z-score was -3.5 (active).
`COc1cc(N2CCCC2)c(OC)cc1/C=C(/C#N)c1cccc(Br)c1` showed a z-score of 15.4.
For `COc1ccc(C2C(Oc3ccccc3C)C(=O)N2Cc2ccc(F)cc2)cc1OC` (stereo not given), the z-score was -5.19 (active).
With `Cc1oc(C)c2c(=O)ccc3c(c12)OC(N)=C(C#N)C3c1ccccc1` (stereo not given) the z-score was 6.6.
Work on `COCc1cc(C)nc(Nc2ccccc2C)c1C#N` yielded a z-score of 3.32.
In the case of `CC(=O)c1c(C)[nH]c(C(=O)OCC(=O)Nc2ccc(Cl)cc2[N+](=O)[O-])c1C`, the z-score is reported as -3.98 (active).
With `COc1cc2c(cc1OC)C1=CC(=O)C(=O)N1C(C)(C)C2` the z-score was 6.34.
For `CSc1ccc(NC(=O)Nc2cccn(Cc3ccccc3)c2=O)cc1`, the z-score was -5.72 (active).
In the case of `CSC1=NC(C)(C)CC2(C)Nc3ccccc3N12` (stereo not given), the z-score is reported as -3.03 (active).
With `O=C(c1ccco1)N1CCN(C(=O)c2cc3sccc3n2Cc2ccccc2)CC1` the z-score was -3.22 (active).
`CC(=O)OCC(=O)c1c[nH]c2ccccc12` gave a z-score of 0.26.
For `Cc1cccc(C2C3=C(Nc4[nH]n(-c5ccccc5)c(=O)c42)c2ccccc2C3=O)c1` (stereo not given), the z-score was -4.1 (active).
Work on `Cc1cc(C)nc(SCSc2nc(C)cc(C)n2)n1` yielded a z-score of 4.55.
In the case of `CC1(C)Cc2c(C#N)c(SCC(=O)c3ccccc3)nc(N3CCOCC3)c2CO1`, the z-score is reported as -3.99 (active).
Work on `Cc1nc([N+](=O)[O-])c(Br)n1CC(=O)c1cccc([N+](=O)[O-])c1` yielded a z-score of 2.48.
For `CCOc1ccccc1C(=O)Nc1nnc(COC)s1`, the z-score was 0.76.
`COc1ccc2c(c1OC)C(=O)OC2` showed a z-score of 0.33.
For `CCOc1ccc2[nH]c(=O)c(CN(Cc3ccco3)C(CC)c3nnnn3Cc3ccccc3)cc2c1` (stereo not given), the z-score was -2.78.
`C=CCNC(=O)/C(=C\c1ccc(Br)cc1)NC(=O)c1ccccc1OC` gave a z-score of 3.42.
With `COc1ccccc1NC(=O)COC(=O)C1CC2C=CC1C2` (stereo not given) the z-score was 3.01.
In the case of `CCc1ccc(NC(=S)Nc2ccc3cn[nH]c3c2)cc1`, the z-score is reported as -5.26 (active).
`Nc1nnc(-c2cc3c(ccc4ccccc43)oc2=O)s1` gave a z-score of 8.81.
With `CC(C)OCCCn1c(NN)nc2ccccc2c1=O` the z-score was -4.32 (active).
In the case of `CC1=Nc2ccccc2/C1=C/c1sc(=S)n(-c2cccc(C(=O)O)c2)c1O`, the z-score is reported as 3.2.
In the case of `Cc1ccn2c(Nc3ccccc3C)c(-c3ccccn3)nc2c1`, the z-score is reported as -3.6 (active).
For `CCC(=O)N1c2ccccc2C(N(C(C)=O)c2ccccc2)CC1C` (stereo not given), the z-score was 0.92.
In the case of `COc1ccc2cc(C(c3nnnn3C(C)(C)C)N3CCc4ccccc4C3)c(=O)[nH]c2c1` (stereo not given), the z-score is reported as -5.1 (active).
For `O=C(COc1ccc(Cl)cc1)NCc1nnc(SCC(=O)NC2CCCCC2)o1`, the z-score was 3.28.
For `Cc1nn(-c2ccccc2)c(N2CCCC2)c1/C=N/n1cnc2scc(-c3ccccc3)c2c1=O`, the z-score was -3.26 (active).
Work on `CN1CC=C2C(C#N)=C(N)C(C#N)(C#N)C(c3cccc(Cl)c3Cl)C2C1` (stereo not given) yielded a z-score of 14.1.
`NCCc1nnc(SCc2ccccc2F)o1` showed a z-score of 1.04.
`COc1cccc(C2=N/C(=C\N(C)C)C(=O)O2)c1` gave a z-score of 0.86.
In the case of `COc1ccc(Cn2c(=O)sc3ccccc32)cc1OC`, the z-score is reported as -3.63 (active).
For `CCN(CC)c1ccc(/C=N/NC(=O)c2cccc(S(=O)(=O)N3CCOCC3)c2)c(O)c1`, the z-score was -6.39 (active).
For `COC(=O)c1ccccc1NC(=O)Cn1cnc2cc(C)c(C)cc21`, the z-score was -3.24 (active).
`O=C1S/C(=C/c2ccc(N3CCOCC3)o2)C(=O)N1Cc1ccc(F)cc1` showed a z-score of 11.4.
`O=[N+]([O-])c1ccc(-c2ccc(/C=N/Nc3nc(NCc4ccccc4)nc(N4CCOCC4)n3)o2)cc1` showed a z-score of 9.01.
`Cc1ccc(C(=O)SC2=NCCS2)cc1` gave a z-score of 1.97.
`COCCSc1nnc(NC(=O)c2ccc([N+](=O)[O-])cc2)s1` gave a z-score of 0.48.
In the case of `CC1CCN(S(=O)(=O)c2ccc(NC(=O)N3c4ccccc4Sc4ccccc43)cc2)CC1`, the z-score is reported as -3.77 (active).
Compound `COc1ccc(/C(O)=C/c2nc3ccc(C(=O)NCCc4cccc(C)c4)cc3[nH]c2=O)cc1OC` has a z-score of 4.75.
With `COc1cc(C2C(C#N)=C(C)NC3=C2C(=O)CC(C)(C)C3)ccc1O` (stereo not given) the z-score was -4.47 (active).
Work on `CCc1ccc(NC(=O)c2cc(C(C)C)on2)cc1` yielded a z-score of 3.36.
`COc1cccc(/C=N/NC(=O)c2ccc(N(C)S(=O)(=O)c3ccccc3)cc2)c1OC` showed a z-score of 3.8.
With `CC(C)CCN(C(=S)Nc1cccc(F)c1)C(C)c1cccs1` (stereo not given) the z-score was 4.77.
With `COc1cc(NC(=O)CN(C)Cc2ccc(OC(F)F)cc2)c(C)cc1[N+](=O)[O-]` the z-score was -4.52 (active).
With `COC(=O)c1ccc(NC(=O)CSc2nc3cccnc3n2C)cc1` the z-score was -4.12 (active).
Compound `N#Cc1nc(N2CCOCC2)nc(N2CCOCC2)n1` has a z-score of 3.26.
`CCCNC(=O)Cn1c(=O)/c(=C\c2ccc(-c3ccc([N+](=O)[O-])cc3)o2)s/c1=C\C(=O)C(C)(C)C` showed a z-score of 18.3.
